NadD block – inhibitors of Staphylococcus aureus NadD; 0.78% of 360,000 active; inhibition, % at 20 µM; purified NadD enzyme, colorimetric absorbance read-out; in the data active means inhibition above about 26%
MPTP block – blocks calcium-induced mitochondrial swelling; AID 602449; 1.4% of 360,000 active; inhibition, % at 10 µM; isolated mouse mitochondria, Ca2+ swelling absorbance, 30 min;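 active means inhibition of 50% or more, scaled per plate between neutral and stimulator controls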
TAG inh – reduces triacylglycerol accumulation in H9c2 cells; inhibition, % at 12.5 µM; AID 651582; 0.66% of 230,000 active; Nile Red lipid (TAG) fluorescence; cells loaded with 200 µM oleic acid;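 active means pattern-corrected inhibition of lipid staining of at least 50% with the nuclear-stain viability signal not falling by more than 50%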
aDG glyco up – increases alpha dystroglycan glycosylation. activation, % at 10 µM. 0.22% of 360,000 active. Pro5-aDG cells, alpha-DG glycosylation AlphaScreen (IIH6); 0% Pro5, 100% B10-LARGE cell signal;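 active means activation of at least 8% versus controls, or a plate z-score of at least 8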;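 further: Pro5 are CHO cells carrying HIG-tagged alpha-DG that lacks glycosylation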
Rh123 counter – Rhodamine 123 counter-screen of mitochondrial pore hits | shares compounds with MPTP block | isolated mitochondria, membrane potential, Rhodamine 123 fluorescence | inhibition, % at 10 µM | 78% of 5,000 active | AID 624504; in the data active means inhibition above about 22%
MPTP swell DR – dose response confirmation of mitochondrial permeability transition pore inhibitors; shares compounds with MPTP block; isolated mitochondria swelling, absorbance; IC50, µM; 58% of 780 active; in the data active means IC50 below about 20 µM
MPTP cs DR – MPTP inhibitor counter-screen activity, dose response. 49% of 780 active. shares compounds with MPTP block. IC50, µM. isolated mitochondria counterscreen, fluorescence read-out; in the data active means IC50 below about 80 µM
A number is an active result; i = inactive; nt = not tested or not shown. Only some compounds are listed: those with a hit (about 2.7% of all), similar ones and a draw of the others.

SMILES | NadD block | MPTP block | TAG inh | aDG glyco up | Rh123 counter | others
COc1ccc([C@H]2C[C@@H](n3cc(C4CC4)nn3)[C@H](O)CN2CC2CCCCC2)cc1 | i | i | i | i | nt
CCN(CC)S(=O)(=O)c1ccc(O)c(C(=O)OCC(=O)NC23CC4CC(CC(C4)C2)C3)c1 | i | 83.4 | i | i | 80.6
CN(C)CCNS(=O)(=O)c1ccc(N2CCN(c3ccc(F)cc3)CC2)c([N+](=O)[O-])c1 | i | 50.5 | nt | 9.1 | i | MPTP swell DR=7.13;MPTP cs DR=20.3
CC(C)(C)CC(C)(C)NC(=S)Nc1ccc(S(=O)(=O)N2CCOCC2)cc1 | i | 100 | nt | i | 78
O=C(N/N=C/c1ccc(OCc2ccc(F)cc2)cc1)c1ccccc1 | i | i | i | i | nt
Cc1ccccc1NC(=O)C(C)OC(=O)C1CCCO1 (configuration not stated) | i | i | i | i | nt
CC(C(=O)Nc1ccc(Cl)cc1Cl)N1C(=O)NC2(CCCC2)C1=O (configuration not stated) | i | i | nt | i | nt
CN(CCCn1ccc(N)nc1=O)Cc1ccco1 | i | i | i | i | nt
Cc1ccc(NC(=O)CSc2ccccc2NC(=O)c2ccccc2Cl)cc1Cl | i | 90 | nt | i | 87
O=C(Nc1cccc(Cl)c1)c1ccc(F)c(S(=O)(=O)NCc2cccs2)c1 | i | 77.2 | i | i | 84.3
COc1ccc(NC(=O)Nc2cccc([N+](=O)[O-])c2)cc1Cl | i | 94 | nt | i | 80
O=C(C=P(c1ccccc1)(c1ccccc1)c1ccccc1)c1ccccc1-c1ccccc1C(=O)C=P(c1ccccc1)(c1ccccc1)c1ccccc1 | 55.8 | 93.9 | i | i | 98.7
COc1cc(CCC(=O)Nc2ccc(C)c(S(=O)(=O)N3CCCCCC3)c2)cc(OC)c1OC | i | i | i | i | nt
O=C(COc1cc(Cl)c(Cl)cc1Cl)Nc1cccc(O)c1 | i | i | nt | i | nt
COc1cc(NC(=S)Nc2ccc(OC(F)F)cc2)cc(OC)c1 | i | 80 | i | i | 76
COc1cc(OC)cc(-c2c(-c3ccc(F)cc3)c3cc(-c4cnc(OC)nc4)ccc3n2C)c1 | i | i | i | i | nt
NC(c1ccccc1)c1csc(NC(=O)Nc2cccc(Cl)c2)n1 (configuration not stated) | i | i | i | i | nt
NS(=O)(=O)c1cccc(NS(=O)(=O)c2ccc(/C=C/C(=O)OCC(=O)c3ccccc3)cc2)c1 | i | 59.8 | i | i | 26.8
COc1ccc(NC(=O)c2cc([N+](=O)[O-])ccc2O)cc1 | i | 92 | i | i | 95
Cc1ccc(CSC(Nc2ccc(F)cc2)=C(C#N)C#N)cc1 | i | 95 | i | i | 93
NS(=O)(=O)c1ccc(Sc2nc3ccccc3s2)c([N+](=O)[O-])c1 | i | 60 | i | i | 43
CN(C)c1ccc(NC(=O)Nc2cccc(Cl)c2)cc1 | i | 73.9 | nt | i | 71.9
CCc1nnc(NC(=O)c2ccc(OC)cc2)s1 | i | i | i | i | nt
CCNC(=O)C1(C)CCCN1Cc1c(F)cccc1F (configuration not stated) | i | i | i | i | nt
O=C1C=C(NC(=O)Nc2ccc(Cl)c(Cl)c2)CCC1 | i | 91.3 | i | i | 97.9
SMILES | NadD block | MPTP block | TAG inh | aDG glyco up | Rh123 counter | others
COCC1CCCCN1C(=O)c1cc(COc2ccc3ncccc3c2)on1 (configuration not stated) | i | 100 | nt | i | 101
S=C(Nc1ccc(Cc2ccncc2)cc1)Nc1cccc(Cl)c1 | i | 92.7 | i | i | 81.2
CCOc1ccc(NS(=O)(=O)c2csc(C(N)=O)c2)cc1 | i | i | nt | i | nt
O=C(Nc1cccc(Cl)c1)Nc1nc(-c2ccc(Cl)cc2)cs1 | i | 92 | i | i | 94
Cc1nc(NC(=O)CN2CCN(c3cccc(Cl)c3)CC2)sc1C(=O)N(C)C | i | i | i | i | nt
O=C(COc1cc(Cl)c(Cl)cc1Cl)Nc1ccncc1 | i | 76 | i | i | 88
O=C(Nc1ccc(Cl)cc1)N(C1=NCCC1)c1ccc(OC(F)F)cc1 | i | 89.6 | nt | i | 99.3
S=C1NC2=C(CCCC2=C2SCCCS2)C(c2ccccc2)N1 (configuration not stated) | i | i | i | i | nt
CCCc1cc(=O)oc2c(C)c(OCC(=O)Nc3cccnc3)ccc12 | i | i | nt | i | nt
CCCCCCCCCCCCCCCC(O)C(N)CO (configuration not stated) | i | 80 | i | i | i
COC(=O)c1ccccc1NC(=S)NC(NC(=O)c1ccccc1[N+](=O)[O-])C(Cl)(Cl)Cl (configuration not stated) | i | i | i | i | nt
S=C(NCc1cccnc1)Nc1cc(Cl)cc(Cl)c1 | i | 82 | i | i | 82

Screens as filed in PubChem.
